Compounds with a hit are over-represented: about 1.8% of the library has one in this group of screens.
VDR inhibitor: Inhibitors of the vitamin D receptor (VDR): qHTS; VDR-SRC2-3 peptide fluorescence polarization, 2 h; AID 504847, 2011; 0.93% of 400,000 active; Potency, µM, inactives show max response, negative = inhibition, most hits filed as inhibitors; also: % is scaled to controls: 0 for no effect and ±100 for the full control effect
Target sequence (P11473 whole entry, looked up): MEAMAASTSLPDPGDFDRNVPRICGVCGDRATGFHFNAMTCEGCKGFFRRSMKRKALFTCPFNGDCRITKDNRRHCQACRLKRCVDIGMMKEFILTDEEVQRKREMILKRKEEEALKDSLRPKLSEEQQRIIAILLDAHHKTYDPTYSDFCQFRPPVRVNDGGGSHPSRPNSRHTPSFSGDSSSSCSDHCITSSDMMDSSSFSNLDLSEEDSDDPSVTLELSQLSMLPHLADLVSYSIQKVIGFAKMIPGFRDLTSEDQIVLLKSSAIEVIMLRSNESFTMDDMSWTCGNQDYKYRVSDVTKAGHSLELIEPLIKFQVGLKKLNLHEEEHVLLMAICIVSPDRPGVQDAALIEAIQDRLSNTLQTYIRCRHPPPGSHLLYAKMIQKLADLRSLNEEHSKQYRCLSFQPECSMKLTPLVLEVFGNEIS
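Compounds are added to VDR with labelled SRC2-3 coactivator peptide and held 2 h at room temperature. Inhibition of the VDR–peptide interaction is then read as a change in fluorescence polarization.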
TrxR1 substrate: qHTS Assay for Substrates of Mammalian Selenoprotein Thioredoxin Reductase 1 (TrxR1): qHTS | Thioredoxin reductase 1, cytoplasmic (Rattus norvegicus), O89049 | 0.01% of 390,000 active | Potency, µM (titrated, usually from 114 µM), for inactives: top-dose activity change, negative = substrate turnover | purified TrxR1 substrate turnover, NADPH consumption readout; also: % is scaled to controls: 0 for no effect and ±100 for the full control effect; nearly all actives have a fitted effect of over 50% in size
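Rat TrxR1, dispensed at 90 nM, was prereduced with 400 uM NADPH (final) for 5 min at ~22 deg C, then incubated with compound 15 min before 400 uM selenite. A first-read NADPH fluorescence drop versus no-compound background flagged substrates.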
Vif-A3F inh: qHTS for Inhibitors of Vif-A3F Interactions: qHTS; HeLa A3F-eYFP + Vif (tagged APOBEC3F with the HIV-1 protein that degrades it), YFP fluorescence increase; Potency, µM (titrated, usually from 46.1 µM), without a hit: at the top dose activity, negative = active; 0.2% of 390,000 active; AID 602313, 2012; also: % of control where 0% means no effect; nearly all actives have a fitted effect of over 65% in size
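HeLa cells stably expressing Vif plus C-terminally eYFP-tagged A3F were seeded, incubated overnight at 37 deg C, dosed with compound, incubated overnight again at 37 deg C. Yellow fluorescence (Ex 488/Em 500-530) reported blocked Vif-mediated A3F-eYFP degradation.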
rTrxR1 inhibitor: qHTS Assay for Inhibitors of Mammalian Selenoprotein Thioredoxin Reductase 1 (TrxR1): qHTS; Thioredoxin reductase 1, cytoplasmic (Rattus norvegicus), O89049; 1% of 390,000 active; AID 588453, 2011; Potency, µM (series often up to 114 µM), inactives show at the highest dose activity change, negative = inhibition, usual class: inhibitors; recombinant rTrxR1, NADPH fluorescence consumption, selenite substrate; also: % is scaled to controls: 0 for no effect and ±100 for the full control effect; nearly all actives have a fitted effect of over 65% in size
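Rat TrxR1 (90 nM in the dispensed reagent) was pre-reduced with 400 uM NADPH for 5 min at room temperature, then incubated with compound for 15 min. After 400 uM selenite was added, NADPH fluorescence (Ex 340/Em 450 nm) was followed for 8 min.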
Vif-APOBEC3G blk: qHTS for Inhibitors of Vif-A3G Interactions: qHTS; HeLa A3G-eYFP + Vif (tagged APOBEC3G with the HIV-1 protein that degrades it), YFP fluorescence, overnight; Potency, µM (series often up to 46.1 µM), for the others: at the highest dose activity, negative = active, actives largely listed as inhibitors; 0.076% of 410,000 active; also: % is scaled to controls: 0 for no effect and ±100 for the full control effect; nearly all actives have a fitted effect of over 60% in size
Target sequence (Q9HC16 whole entry, looked up): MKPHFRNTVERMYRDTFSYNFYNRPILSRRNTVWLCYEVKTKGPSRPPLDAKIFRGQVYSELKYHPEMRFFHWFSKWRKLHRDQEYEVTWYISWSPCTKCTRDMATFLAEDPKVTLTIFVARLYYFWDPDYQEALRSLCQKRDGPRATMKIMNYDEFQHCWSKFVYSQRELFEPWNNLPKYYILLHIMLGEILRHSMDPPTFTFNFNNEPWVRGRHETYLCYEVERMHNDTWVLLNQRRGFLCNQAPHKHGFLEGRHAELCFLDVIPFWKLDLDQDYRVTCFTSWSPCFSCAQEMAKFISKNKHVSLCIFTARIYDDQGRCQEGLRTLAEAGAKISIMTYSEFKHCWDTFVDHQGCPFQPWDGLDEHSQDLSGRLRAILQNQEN
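HeLa cells stably expressing Vif and C-terminally eYFP-tagged A3G, seeded overnight at 37 deg C, then exposed to compound by pintool overnight at 37 deg C. Rise in yellow fluorescence (Ex 488/Em 500-530, Acumen) marks blocked Vif-driven A3G degradation.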
The depositor's hits bear a star; ? = inconclusive; nt = not tested or not shown; ! = not confirmed by another sample; [ ] = remark or other dose. Calls follow the shape of the dose curve; as a rule, active = well fitted curve in the direction sought with a large enough effect; inconclusive = small, poorly fitted or top-dose-only effect, or another doubt; inactive = no such curve, though single readings can be large; an effect the other way counts as inactive or inconclusive. Potency is read from the fitted curve at half-maximal effect.

SMILES	VDR inhibitor	TrxR1 substrate	Vif-A3F inh	rTrxR1 inhibitor	Vif-APOBEC3G blk
O=c1[nH]c2ccccc2c(O)c1O	7.08µM*	49.2%	-3.6%	13.1%	-5.8%
CCN1C(=O)/C(=C/C=C2/SCCN2C)SC1=S	1.7%	-10.8%	?	2.8%[57.1 µM]	?
CNC(=O)c1ccc(Nc2nc(-c3ccccc3)nc3ccccc23)cc1	7.7%	20.3%[57.1 µM]	11.8%	8.4%[57.1 µM]	-7.5%
C=CC1=C(C(=O)O)N2C(=O)[C@@H](NC(=O)/C(=N\O)c3csc(N)n3)[C@H]2SC1 (stereo in doubt)	-4.1%	-3.7%	-0.4%	-0.2%	0.9%
N#CC1=C2SCN(Cc3ccccc3)CN2C(=O)CC1c1ccc2c(c1)OCO2 (centres undefined)	50.1µM*	-2.5%	-6.0%	?	1.6%
CCc1oc2ccccc2c1C(=O)c1cc(Br)c(O)c(Br)c1	50.1µM*!	-6.7%	-4.7%	-2.5%	-13.1%
O=C(Nc1sc2c(c1C(=O)Nc1ccccc1)CCC2)c1ccc(Br)cc1	4.5%	2.7%	2.8%	56.2µM*	-0.2%
Cn1c(=O)c(Nc2ccc(Cl)cc2)c2c3c(cccc31)C(=O)c1ccccc1-2	5.3%	1.7%[57.1 µM]	5.01µM*	23.1%[57.1 µM]	?
NC1=C(Br)C(=O)c2ccccc2C1=O	-3.3%	7.9%[57.1 µM]	5.7%	14.7%[11.4 µM]	-0.5%
COc1cccc(Cn2c(=O)cnc3cnc(Nc4ccccc4)nc32)c1	-4.3%	nt	nt	nt	nt
CO/N=C(/C(=O)N[C@@H]1C(=O)N2C(C(=O)O)=C(COC(N)=O)CS[C@H]12)c1ccco1	50.1µM*	nt	nt	nt	nt
Cn1c(/C=C/c2ccccc2)nc2ccccc2c1=O	-18.8%	-2.9%	3.8%	-12.8%	-9.8%
Cc1ccc(C(=O)/C=C/C(=O)c2ccc(C)cc2)cc1	?	2.0%[57.1 µM]	-8.4%	3.16µM*	-10.9%
CS(=O)(=O)c1ccc(N)c(SSc2cc(S(C)(=O)=O)ccc2N)c1	25.1µM*	-5.5%[57.1 µM]	-15.6%	77.3%[57.1 µM]	-5.0%
CCNc1ccc(/C=C2\C=Cc3ccccc32)cc1	nt	-5.6%[0.0914 µM]	nt	?	1.3%
Cc1ccc(S(=O)(=O)NCC23C=CC(O2)C2C(=O)N(c4ccccc4)C(=O)C23)cc1 (centres undefined)	6.5%	-0.5%	0.5%	2.82µM*	2.9%
c1csc(C2C3=C(Nc4ncnn42)c2ccccc2OC3)c1 (centres undefined)	6.2%	18.2%	nt	79.4µM*	0.3%
N[C@@H](Cc1cc(I)c(Oc2ccc(O)cc2)c(I)c1)C(=O)O	8.7%	nt	nt	nt	nt
Cc1c(C#N)c(NC(=O)COC(=O)c2cc(Cl)c3c(c2)OCCCO3)n(Cc2ccco2)c1C	nt	7.7%	nt	-6.8%	3.8%
Cc1[nH]c2ccccc2c1C(c1c(C)[nH]c2ccccc12)c1c(C)[nH]c2ccccc12	nt	-1.9%	nt	-19.1%	1.0%
Cc1ccc2[nH]c(O)c(N=Nc3ccccc3[N+](=O)[O-])c2c1	-3.5%	-3.7%	8.8%	-2.6%	-3.1%
O=C(Cn1cc(S(=O)(=O)Cc2ccc(F)cc2)c2ccccc21)NCCc1ccccc1	4.4%	-6.9%	0.3%	4.6%	3.8%
Cc1ccc2c(c1)c(/C=C/c1cc[n+](C)cc1)c(C)n2C	-20.6%	-1.2%[57.1 µM]	-90.7%	25.7%[57.1 µM]	?
CCOc1ccc(C2NC(=O)C(C#N)=C(S)N2c2ccc(OC)cc2)cc1OC (centres undefined)	?	-8.9%[57.1 µM]	-3.7%	-19.9%[57.1 µM]	1.0%
COc1cccc(-c2nn(C)c3sc(C(=O)NCc4ccc(C)o4)cc23)c1	?	31.7%	-2.5%	31.6µM*	-0.2%
SMILES	VDR inhibitor	TrxR1 substrate	Vif-A3F inh	rTrxR1 inhibitor	Vif-APOBEC3G blk
COc1ccc(CCNC(=O)/C=C/c2ccco2)cc1	89.1µM*	1.2%	-1.9%	35.5µM*	-4.7%
COc1cc(/C=C2\SC(=S)N(NC(=O)c3ccncc3)C2=O)ccc1O	0.2%	-16.9%	-11.2%	-21.4%	-9.5%
COc1ccc2cc(C#N)c(SCC(=O)Nc3nonc3C)nc2c1	-2.3%	5.0%[57.1 µM]	-7.7%	1.6%[57.1 µM]	-0.8%
COc1ccc(CCNC(=O)/C=C/c2ccco2)cc1OC	-18.4%	8.4%[57.1 µM]	-14.7%	7.94µM*	0.1%
COc1ccc(OC)c(/C=C2\Cc3ccccc3C2=O)c1	nt	-5.8%	nt	21.7%	-3.1%
COc1ccc(C(=O)NC(Oc2ccccc2)C(Cl)(Cl)Cl)cc1 (centres undefined)	2.5%	-2.1%	-11.1%	11.2µM*	0.1%
Cc1sc2nc[nH]c(=O)c2c1-c1ccc(F)cc1	-13.3%	-8.6%	-3.6%	-3.5%	-1.0%
Cc1c2ccccc2nc2c(F)c(N(C)C)c(F)c(F)c12	-20.1%	4.5%	25.1µM*	?	?
COc1ccc(C2NC(=O)C(C#N)=C(S)N2c2cccc(C)c2)cc1OC (centres undefined)	?	1.9%[57.1 µM]	2.5%	2.9%[57.1 µM]	-1.2%
COc1ccc(CCNC(=O)CCCOc2ccc(Cl)cc2)cc1OC	-5.7%	6.9%[57.1 µM]	-0.9%	18.0%[57.1 µM]	0.6%
Cc1ccc(NC(=O)COC(=O)c2ccccc2OCC(=O)N(C)C)cc1	nt	2.4%	nt	-0.5%	-3.9%
COc1ccccc1Nc1nc(N)nc(CN2CCOCC2)n1	-14.4%	8.6%	5.5%	12.9%	-1.5%
COc1ccc(C(=O)NCC(c2ccc3c(c2)OCO3)N2CCOCC2)cc1OC (centres undefined)	3.3%	6.7%[57.1 µM]	-1.1%	20.3%[57.1 µM]	0.3%
COc1ccccc1NC(=O)Cc1csc(NC(=S)Nc2ccccc2)n1	-20.9%	-1.4%	-2.4%	?	-9.4%
CCOC(=O)c1c(C)n(C(=O)c2ccco2)c(=O)n1C(=O)c1ccco1	?	-3.9%	1.9%	39.8µM*	1.2%
CCOc1ccccc1CNC(=O)c1cnc2sc(N(CC)CC)nn2c1=O	3.4%	25.1%[57.1 µM]	2.5%	11.4%[57.1 µM]	-0.2%
Cc1cc(=S)cc(C)n1CCO	?	0.1%	-28.7%	35.5µM*	-0.8%
CCCCC(=O)NC(=S)Nc1cccc(NC(=O)c2ccco2)c1	-26.0%	1.1%	-13.5%	8.91µM*	-4.7%
CN1CCN(c2nc(-c3ccoc3)nc3ccccc23)CC1	-12.5%	nt	nt	nt	nt
CCOC(=O)/C=C/C(=O)Nc1nccs1	-26.2%	-3.2%	1.5%	50.1µM*	-9.3%
CN1C(=O)c2ccccc2C(O)c2ccccc21 (centres undefined)	-7.2%	0.9%	7.4%	12.6%	0.0%
O=[N+]([O-])c1ccc(NN=Cc2ccc(O)cc2)nc1	-14.2%	?	1.4%	-5.5%	2.2%
COc1ccc(Nc2oc(COc3ccccc3OC)nc2C#N)cc1	-19.1%	-7.5%	?	44.7µM*	-7.7%
CC(=O)OC1CC(OC(C)=O)[C@]2(C)C(CC(=O)[C@]3(C)C2CC[C@@]2(C)C(c4ccoc4)OC(=O)C4O[C@@]423)C1(C)C (some centres undefined)	28.2µM*	nt	nt	nt	nt
CCCCNC(=O)Cn1c(SCc2ccccc2C)nc2ccncc21	-2.0%	-8.3%[0.0914 µM]	nt	-22.1%	-1.0%

Screens as filed in PubChem.
